The campaign covered roughly 190,000 compounds. About 490 (0.26%) were called active. This is one part of a sample in which actives are shown more often than they occur. Values without a mark were called inactive. Cut-off read from the data, not from the text of the source: active = fluorescence above about 89; inactive = the rest.

This is an account of results in PubChem BioAssay AID1776 (NMMLSC, 2009).

A short description of the experiment: green autofluorescence of compounds with GSH beads – biophysical, 488/530 nm, flow cytometry, artefact control, profiling panel (AID 1776).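 Note: glutathione beads carrying GST-tagged Bcl family fusion proteins plus one bare bead set; values are compound well signal with DMSO vehicle wells as background.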 The settings on record: compound fluorescence 488/530 nm, at 10 µM, hits give high values.
Regarding `COc1ccccc1-n1c(=S)[nH]c2c(sc(=S)n2-c2ccc(C)cc2C)c1=O`, the fluorescence (KMESF) is 25.
In the case of `COC(=O)c1ccc(-c2noc(CN(Cc3ccccn3)CC3CCCO3)n2)cc1` (stereo unspecified) it was 18.
Take `Cc1cccc2c(=O)n3c(nc12)CCCCC3`: the fluorescence (KMESF) is 267 (active).
As for `O=C(Nc1cc(Cl)cc(Cl)c1)C(NCCCO)c1ccccc1` (stereo unspecified), the fluorescence (KMESF) is 18.
As for `CC1(C)CC(=O)C(N=Nc2ccc(S(=O)(=O)N3CCCCCC3)cc2)=C(O)C1`, the fluorescence (KMESF) was 11.
Next, `Cc1cc(NS(=O)(=O)c2ccc(NC(=S)NC(=O)c3ccc(F)cc3Cl)cc2)no1`: 12.
Turning to `COc1ccc(CCNC(=O)CCn2c(=O)c3ccccc3n(CC(=O)NCC3CCCO3)c2=O)cc1OC` (stereo unspecified), the fluorescence (KMESF) was 70.
Next, `CC(C)(C)NC(=O)CN(C(=O)c1csnn1)c1ccccc1-c1ccccc1`: 14; `O=C(COc1ccc(NC(=O)c2ccccc2[N+](=O)[O-])cc1)c1ccc(F)cc1`: 23; `Cc1cccc(C(=O)OCC(=O)Nc2sc3c(c2C#N)CCC3)c1`: 5.
As to `CCCCCC(=O)Nc1ccc(S(=O)(=O)Nc2ccc(Cl)nn2)cc1`, the fluorescence (KMESF) was 11.
In the case of `CC1CN(C(=S)SCC(=O)c2ccccc2)CC(C)O1` (stereo unspecified) it was 18; in that of `CC1CN(C(=O)CN2C(=O)NC(C)(c3ccccc3)C2=O)CC(C)O1` (stereo unspecified), 263 (active); in that of `CCOC(=O)C1=C(C)NC(C)=C(C(=O)OCC)C1c1ccccn1`, 252 (active).
In the case of `CC1CCCCC1NC(=O)CN1CCC(O)(c2ccc3c(c2)OCO3)CC1` (stereo unspecified) it was 15.
With `CCOC(=O)C1=C(C)NC(SC)=NC1c1ccccc1` (stereo unspecified), the fluorescence (KMESF) is 34.
Next, `CCCCCc1nnc(NC(=O)c2ccc(=O)n(C)n2)s1`: 16.
Next, `COC(=O)CC1=NN(c2nc(C)cc(C)n2)C(=O)C1`: 14.
With `Cc1cc(C)nc(Nc2cc([N+](=O)[O-])ccc2C)n1`, the fluorescence (KMESF) is 10.
Regarding `CCOC(=O)CNC(=O)CSc1nnnn1-c1cc(C)ccc1C`, the fluorescence (KMESF) was 33.
As for `Cc1cc(NC(=O)CN2C(=O)NC(CCc3ccccc3)C2=O)no1` (stereo unspecified), the fluorescence (KMESF) was 13.
Next, `COc1ccccc1CNC(=O)CN1CCC(n2cnc3cc(F)ccc32)CC1`: 10; `Cc1cccc(-n2cc(CN3CCN(C(=O)c4ncn[nH]4)CC3)c(-c3cccc(F)c3)n2)c1`: 12.
As for `Cc1ccc(C(=O)NC(C)c2ccccc2)cc1Br` (stereo unspecified), the fluorescence (KMESF) is 15.
In the case of `CCc1ccc2ncc(C(=O)c3ccccc3)c(N3CCOCC3)c2c1` it was 15; in that of `CCOC(=O)CSc1nc2c(sc(=S)n2CCc2ccccc2)c(=O)n1Cc1ccco1`, 11.
In the case of `CCC(=O)N1CCC(C(N)=O)(N2CCCCC2)CC1` it was 12; in that of `COc1ccccc1OCCC(=O)OCC(=O)NC(=O)NC(C)(C)C`, 260 (active).
For the compound `COc1cc(OC)c(C(=O)N2CCCC2)cc1OC`, the fluorescence (KMESF) was 10.
As for `CC1(C)CC(=O)NC=C(c2ccccc2)C1`, the fluorescence (KMESF) is 272 (active).
Next, `COc1ccc(NC(=O)Cn2c(=O)n(Cc3ccco3)c(=O)c3ccccc32)cc1`: 17.
Regarding `CN(c1ccccc1)c1ccc(/C=c2\s/c(=C(/C#N)C(=O)C(C)(C)C)n(Cc3ccco3)c2=O)cc1`, the fluorescence (KMESF) was 145 (active).
Next, `Cc1ccc(C2NC(C(=O)O)CS2)cc1` (stereo unspecified): 11.
Next, `CCCCN(C)CCNC(=O)CSCc1ccc(C)cc1`: 25.
For the compound `COCCNC(=O)C(c1ccc(C)o1)N(Cc1ccccc1)C(=O)Cn1nnc2ccccc21` (stereo unspecified), the fluorescence (KMESF) is 21.
Regarding `O=C(COC(=O)c1ccc(Cl)nc1)NCc1cccs1`, the fluorescence (KMESF) is 24.
For the compound `O=C(NCc1cccnc1)c1nc(-c2cccs2)no1`, the fluorescence (KMESF) is 15.
In the case of `OCCC1CN(Cc2ccccc2-c2ccco2)CCN1Cc1ccsc1` (stereo unspecified) it was 17; in that of `COc1ccc(/C=N/OCC(=O)N(Cc2ccccc2)c2ccccc2C(=O)O)cc1`, 6; in that of `Cc1ccc(-n2cc3ccc([N+](=O)[O-])cc3n2)cc1`, 104 (active).
`COc1cc(NC(=O)c2ccccc2NS(=O)(=O)c2ccc(Cl)s2)cc(OC)c1`: the fluorescence (KMESF) is 9.
Next, `COc1cc([C@H](Cc2ccccc2)NC(C)=O)oc(=O)c1`: 18; `CCN(Cc1ccccc1)C(=O)CN1C(=S)NC(C)(C)CC1C` (stereo unspecified): 20.
Next, `O=c1c([N+](=O)[O-])cccn1Cc1ccc(F)cc1Cl`: 14.
As to `COc1ccccc1N(C)S(=O)(=O)c1ccc(Cl)c(C(=O)N2CCC(C(N)=O)CC2)c1`, the fluorescence (KMESF) was 11.
Next, `O=S(=O)(Nc1ccccc1N1CCOCC1)c1ccc(Cl)s1`: 266 (active); `CCNc1nc(NC(C)C)nc(N2CC(=O)N(CC(=O)OCC)C2=N)n1`: 29.
For the compound `Cn1nccc1CNC(=O)c1ccnn1C`, the fluorescence (KMESF) is 9.
In the case of `CC/C(Cc1ccccc1)=N/NC(=O)CCn1nnc2ccccc21` it was 12; in that of `Cc1ccc(C(=O)O)cc1NC(=O)c1ccc(Cn2nc(C)c(Cl)c2C)o1`, 15; in that of `Cc1ccc(Cl)cc1NC(=O)COC(=O)CC(C)(C)C`, 12.
As to `Cc1ncc(CC(=O)n2cc(C(=O)c3cc(Cl)ccc3O)cn2)s1`, the fluorescence (KMESF) was 256 (active).
In the case of `COc1ccc(C(=O)NNc2cc(C)nc(NNC(=O)c3ccc(OC)cc3)n2)cc1` it was 11; in that of `CCNC(=O)c1ccc(OCC(=O)Nc2ccc(F)cc2)c(OC)c1`, 14; in that of `CCOc1ccc(Br)cc1S(=O)(=O)N1CCC(C(=O)O)CC1`, 10.
Next, `CCN(CC)Cc1nc2sc(C)c(C)c2c(=O)[nH]1`: 11.
On to `COc1ccc(C)cc1S(=O)(=O)N(CC(=O)Nc1cccc([N+](=O)[O-])c1)c1ccc(C)cc1`, for which the fluorescence (KMESF) was 11.
With `NC(=O)Cc1ccc2sc(-c3ccccc3)nc2c1`, the fluorescence (KMESF) was 4.
For the compound `COc1cc(-c2nnn(CC(=O)NCc3ccccc3)n2)cc(OC)c1OC`, the fluorescence (KMESF) is 13.
In the case of `NS(=O)(=O)c1ccc(NC(=S)NC(=O)c2cccc(Br)c2)cc1` it was 19; in that of `C/C(=N/NC(=S)Nc1ccccc1)c1ccc2c(c1)OCO2`, 5.
Next, `Cc1nccc(-c2ccc(-n3c(C)ccc3C)cc2)n1`: 9.
Next, `Cc1ccccc1-n1nnnc1SCCCC(=O)c1ccc(F)cc1`: 11.
Turning to `C=CCNC(=S)NNC(=O)COc1c(Cl)cc(Cl)cc1Cl`, the fluorescence (KMESF) was 12.
Next, `O=C1/C(=C\c2ccsc2)NC(=S)N1c1ccccc1`: 11.
As to `O=C(CC12CC3CC(CC(C3)C1)C2)NCc1ccco1`, the fluorescence (KMESF) was 15.
Next, `Cc1ccc(-c2cc(C(=O)N/N=C/C=C/c3ccccc3)n[nH]2)o1`: 7; `O=C(/C=C/c1cn(-c2ccccc2)nc1-c1ccc2c(c1)OCCO2)NCCCN1CCOCC1`: 15; `Cc1nn(-c2ccc([N+](=O)[O-])cc2)c(N)c1-c1ccccc1`: 8.
For the compound `CCOc1ccc(S(=O)(=O)N/N=C(\C)c2ccc(Cl)c(Cl)c2Cl)cc1`, the fluorescence (KMESF) was 18.
In the case of `O=c1[nH]c(-c2ccccc2)c(-c2ccccc2)[nH]1` it was 20.
For `CCOC(=O)CSc1ccccn1`, the fluorescence (KMESF) was 16.
In the case of `Cc1ccccc1OCC(O)CN1CCN(c2ccccn2)CC1` (stereo unspecified) it was 9; in that of `COC(=O)Cc1c(O)ccn(Cc2cccc(C(F)(F)F)c2)c1=O`, 11.
Consider `Cc1ccc(CN(Cc2cccnc2)C(=S)Nc2cc(Cl)ccc2C)cc1`, for which the fluorescence (KMESF) was 15.
In the case of `COC(=O)C1NN=C(C(=O)c2ccc(Br)cc2)C1c1cccc(Br)c1` (stereo unspecified) it was 10.
In the case of `CCc1cccc(CC)c1NC(=O)COc1ccccc1C(=O)c1cc(C#N)c(=O)n(C2CCCCC2)c1` it was 18; in that of `COc1ccc(COC(=O)N/N=C(\C)CC(=O)Nc2ccc(Cl)cc2)cc1`, 5; in that of `CNc1nc2c(C)cccn2c(=O)c1C=Nc1ccc(OC)cc1`, 19.
Next, `CC1(c2ccccc2Cl)NC(=O)N(CC(=O)NC(=O)NCc2ccco2)C1=O` (stereo unspecified): 27.
As to `Cc1ccc(C)c(-n2nnnc2SCC(=O)c2c(N)n(C)c(=O)n(C)c2=O)c1`, the fluorescence (KMESF) was 179 (active).
As for `O=C(Cc1c(F)cccc1Cl)Nc1ncc([N+](=O)[O-])s1`, the fluorescence (KMESF) is 18.
Take `CN(C)CC(C)(C)CNC(=O)c1cc(Br)cc(Br)c1O`: the fluorescence (KMESF) is 12.
Consider `Cc1cccc(OCC(O)CN2CCN(CCN3C(=O)c4cccc5cccc(c45)C3=O)CC2)c1C` (stereo unspecified), for which the fluorescence (KMESF) is 13.
Next, `CCOC(=O)C(NC(C)=O)C(=O)Nc1ccc(OC)cc1` (stereo unspecified): 24.
Next, `O=C(N/N=C/c1ccccn1)C12CC3CC(CC(C3)C1)C2`: 10; `COc1cc([N+](=O)[O-])ccc1NC(=O)CN1CCCC1`: 10; `Cc1ccc(C(=O)NN(CCC#N)C2=NS(=O)(=O)c3ccccc32)cc1`: 20.
As for `O=C(NCc1cccs1)C(=O)NCC1OCCCN1S(=O)(=O)c1ccc(F)cc1` (stereo unspecified), the fluorescence (KMESF) was 10.
In the case of `Cc1ccc2[nH]c(C(=O)O)c(NC(=O)c3ccccc3[N+](=O)[O-])c2c1` it was 10.
In the case of `CCOC(=O)C1(Cc2cccc(OC)c2)CCN(Cc2csc(C(C)=O)c2)CC1` it was 17; in that of `COc1cc(NC(=O)c2cc([N+](=O)[O-])ccc2Br)ccc1NC(=O)c1ccco1`, 8.
`O=C(CSc1nnnn1-c1ccc(O)cc1)N1N=C(c2ccc3ccccc3c2)CC1c1ccccc1` (stereo unspecified): the fluorescence (KMESF) was 16.
Take `CCCc1c(C)nc2c(Br)cccc2c1Cl`: the fluorescence (KMESF) was 17.
Take `CC(C)(C)c1ccc(NC(=O)COC(=O)CCc2nc3ccccc3c(=O)[nH]2)cc1`: the fluorescence (KMESF) is 11.
Take `COc1ccc(/C=C2/SC(=O)N(CCCCCC(=O)Nc3ccccc3C(=O)O)C2=S)cc1`: the fluorescence (KMESF) was 9.
Next, `Cc1ccccc1CC1(CO)CCCN(Cc2ccc3c(c2)OCCO3)C1` (stereo unspecified): 18.
Turning to `Cc1cccc(N2Cc3ccccc3C2=NC(=O)c2ccc(Cl)nc2)c1`, the fluorescence (KMESF) was 8.
In the case of `C/C(=N\NC(=O)NC1CCCCC1)c1ccc(OC(F)F)cc1OC(F)F` it was 14.
For the compound `CCOc1ccccc1/C=N/NC(=O)CNC(=O)COc1ccccc1`, the fluorescence (KMESF) was 13.
`CCCCC(NC(=O)c1cccc(Br)c1)C(=O)O` (stereo unspecified): the fluorescence (KMESF) was 10.
In the case of `O=c1c2c(nc3n1CCCCC3)sc1c(O)cccc12`, the fluorescence (KMESF) is 8.
In the case of `CC(=O)Cc1nsc(NC(=O)c2ccc(Cl)cc2Cl)n1` it was 10.
On to `COc1ccccc1-c1noc(CSc2nc(C)cc(=O)[nH]2)n1`, for which the fluorescence (KMESF) was 20.
In the case of `CCc1nnc(NC(=O)c2nc3nccc(C)n3n2)s1` it was 259 (active); in that of `CSCC(=O)N1CCCC(C(=O)c2cc(F)ccc2F)C1` (stereo unspecified), 11.
In the case of `O=C(c1ccc(OC2CCN(C(=O)c3cccnc3)CC2)cc1)N1CCCCCC1` it was 11.
Regarding `CCOc1cc(/C=N/NC(=O)OC)ccc1OCCSc1ccc(Cl)cc1`, the fluorescence (KMESF) was 13.
Consider `Cc1cc(C)cc(C(=O)NC2C(=O)N3C(C(=O)O)=C(CSc4nnc(C)s4)CSC23)c1` (stereo unspecified), for which the fluorescence (KMESF) was 12.
As to `O=C(/C=C\c1ccc2c(c1)OCO2)NC1(C(=O)Nc2ccc3c(c2)OCCO3)CCCCC1`, the fluorescence (KMESF) was 7.
With `COc1ccc(S(=O)(=O)N2CN(CCc3ccc(OC)c(OC)c3)c3nc4ccccc4nc32)cc1`, the fluorescence (KMESF) is 15.
Next, `CNc1ccc(NC(C)=O)cc1[N+](=O)[O-]`: 13.
In the case of `Cc1ccc(CN2CCC(N3CCC(C(=O)NCC4CCCO4)CC3)CC2)o1` (stereo unspecified), the fluorescence (KMESF) is 22.
Next, `Cc1cc(SCC(=O)NCCN2C(=O)CSC2=O)nc2ccccc12`: 15; `CCOC(=O)c1sc(NC(=O)CSc2nc3c(c(=O)n2-c2ccccc2)SCC3)c(C(=O)OCC)c1C`: 16; `CCCCNC(=O)CSc1nc2ccc(NC(=O)CSc3nnc(N)s3)cc2s1`: 17.
In the case of `CCC1C=C(c2ccccc2)C=CN=C1N(CC)CC` (stereo unspecified) it was 5.
Next, `CCS(=O)(=O)c1ccc(C(=O)NC)c(Cl)c1Cl`: 12; `CCO/C=C1\C(=O)N(c2ccc(OCC)cc2)C(=O)c2ccccc21`: 14; `COc1cccc(/C=C(/CC(=O)Nc2ccc(N3CCOCC3)cc2)c2nc3ccccc3s2)c1`: 13.
Take `COc1cccc(Cn2cnc3c([N+](=O)[O-])c(C)c(C)cc32)c1`: the fluorescence (KMESF) is 19.
